In the supplement of paper PMC11732987, “Enantioselective OTUD7B fragment discovery through chemoproteomics screening and high-throughput optimisation” (Communications Chemistry, 2025):

Assays:
Experiment in all cases: log2 ratio of Biotin-Ahx-Ub-VS probe labelling (fragment/DMSO); higher = less target engagement (more negative = stronger competition), active = hit call of the paper (q ≤ 0.05, log2 ratio ≤ -1)
Conditions in all cases: compound concentration: 200 uM; treatment time: 3 h
USP19 = molecular target: T1, USP19 (UniProt O94966)
T1 sequence (whole entry): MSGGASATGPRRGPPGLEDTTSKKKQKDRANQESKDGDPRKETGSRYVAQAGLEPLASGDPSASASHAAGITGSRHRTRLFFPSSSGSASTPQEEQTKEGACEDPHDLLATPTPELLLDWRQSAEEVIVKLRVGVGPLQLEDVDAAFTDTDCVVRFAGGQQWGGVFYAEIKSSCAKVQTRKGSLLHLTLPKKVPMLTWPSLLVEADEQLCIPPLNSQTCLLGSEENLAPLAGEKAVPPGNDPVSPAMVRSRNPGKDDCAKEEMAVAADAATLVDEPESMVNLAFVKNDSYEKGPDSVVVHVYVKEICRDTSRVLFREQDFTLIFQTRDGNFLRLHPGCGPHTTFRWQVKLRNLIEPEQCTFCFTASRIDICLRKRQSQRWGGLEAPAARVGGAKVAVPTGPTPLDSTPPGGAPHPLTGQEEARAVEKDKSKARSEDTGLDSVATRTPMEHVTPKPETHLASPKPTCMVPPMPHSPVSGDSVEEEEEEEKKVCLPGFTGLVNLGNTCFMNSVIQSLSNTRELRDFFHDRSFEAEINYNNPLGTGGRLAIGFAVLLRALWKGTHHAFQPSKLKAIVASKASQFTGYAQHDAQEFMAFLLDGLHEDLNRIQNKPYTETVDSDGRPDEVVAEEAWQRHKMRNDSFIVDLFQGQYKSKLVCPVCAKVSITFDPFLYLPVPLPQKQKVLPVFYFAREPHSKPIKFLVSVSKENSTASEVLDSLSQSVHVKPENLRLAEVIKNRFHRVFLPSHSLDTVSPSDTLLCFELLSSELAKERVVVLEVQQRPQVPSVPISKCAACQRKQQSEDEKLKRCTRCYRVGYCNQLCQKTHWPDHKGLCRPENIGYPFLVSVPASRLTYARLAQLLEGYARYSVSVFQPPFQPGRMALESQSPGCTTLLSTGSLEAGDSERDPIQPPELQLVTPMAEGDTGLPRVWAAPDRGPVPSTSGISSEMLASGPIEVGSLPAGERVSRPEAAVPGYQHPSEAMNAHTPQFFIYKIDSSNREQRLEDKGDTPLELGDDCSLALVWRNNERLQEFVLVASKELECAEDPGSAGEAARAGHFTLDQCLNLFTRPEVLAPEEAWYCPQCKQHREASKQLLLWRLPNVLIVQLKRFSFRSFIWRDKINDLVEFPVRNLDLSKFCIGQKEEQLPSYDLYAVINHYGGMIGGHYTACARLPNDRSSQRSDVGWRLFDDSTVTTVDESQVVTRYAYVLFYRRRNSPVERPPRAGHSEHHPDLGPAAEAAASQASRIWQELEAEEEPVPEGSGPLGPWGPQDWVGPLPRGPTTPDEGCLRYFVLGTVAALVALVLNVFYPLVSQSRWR
How it was run: (§1)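 Global-median-normalised Spectronaut label-free quantities were compared by unpaired t-test, and values are average log2 ratios of fragment over vehicle. Only proteins with ≥2 unique peptides were used. HEK293T lysate (495 µg per sample) was treated in triplicate with fragment at 200 µM or vehicle for 3 h and then with Biotin-Ahx-Ub-VS at 0.5 µM final for 1 h. Labelled DUBs were then NeutrAvidin-enriched, digested with LysC and trypsin, and run by diaPASEF LC-MS/MS.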

USP22 = molecular target: T2, USP22 (UniProt Q9UPT9)
T2 sequence (whole entry): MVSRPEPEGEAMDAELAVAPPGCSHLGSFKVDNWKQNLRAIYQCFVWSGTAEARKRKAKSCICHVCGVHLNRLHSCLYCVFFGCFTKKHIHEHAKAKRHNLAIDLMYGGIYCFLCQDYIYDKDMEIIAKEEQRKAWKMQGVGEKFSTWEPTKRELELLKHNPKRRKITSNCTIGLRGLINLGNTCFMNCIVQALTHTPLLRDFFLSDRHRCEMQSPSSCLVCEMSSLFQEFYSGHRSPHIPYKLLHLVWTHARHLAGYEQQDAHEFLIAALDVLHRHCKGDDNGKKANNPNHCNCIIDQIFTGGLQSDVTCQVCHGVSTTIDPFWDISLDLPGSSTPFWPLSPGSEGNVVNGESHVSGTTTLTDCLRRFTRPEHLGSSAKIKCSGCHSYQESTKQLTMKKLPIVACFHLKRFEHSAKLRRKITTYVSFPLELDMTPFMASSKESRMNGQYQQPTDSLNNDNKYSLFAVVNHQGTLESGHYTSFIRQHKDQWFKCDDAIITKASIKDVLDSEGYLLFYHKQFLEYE
How it was run: as §1

USP24 = USP24 (UniProt Q9UPU5)
Sequence of USP24 (Q9UPU5 whole entry): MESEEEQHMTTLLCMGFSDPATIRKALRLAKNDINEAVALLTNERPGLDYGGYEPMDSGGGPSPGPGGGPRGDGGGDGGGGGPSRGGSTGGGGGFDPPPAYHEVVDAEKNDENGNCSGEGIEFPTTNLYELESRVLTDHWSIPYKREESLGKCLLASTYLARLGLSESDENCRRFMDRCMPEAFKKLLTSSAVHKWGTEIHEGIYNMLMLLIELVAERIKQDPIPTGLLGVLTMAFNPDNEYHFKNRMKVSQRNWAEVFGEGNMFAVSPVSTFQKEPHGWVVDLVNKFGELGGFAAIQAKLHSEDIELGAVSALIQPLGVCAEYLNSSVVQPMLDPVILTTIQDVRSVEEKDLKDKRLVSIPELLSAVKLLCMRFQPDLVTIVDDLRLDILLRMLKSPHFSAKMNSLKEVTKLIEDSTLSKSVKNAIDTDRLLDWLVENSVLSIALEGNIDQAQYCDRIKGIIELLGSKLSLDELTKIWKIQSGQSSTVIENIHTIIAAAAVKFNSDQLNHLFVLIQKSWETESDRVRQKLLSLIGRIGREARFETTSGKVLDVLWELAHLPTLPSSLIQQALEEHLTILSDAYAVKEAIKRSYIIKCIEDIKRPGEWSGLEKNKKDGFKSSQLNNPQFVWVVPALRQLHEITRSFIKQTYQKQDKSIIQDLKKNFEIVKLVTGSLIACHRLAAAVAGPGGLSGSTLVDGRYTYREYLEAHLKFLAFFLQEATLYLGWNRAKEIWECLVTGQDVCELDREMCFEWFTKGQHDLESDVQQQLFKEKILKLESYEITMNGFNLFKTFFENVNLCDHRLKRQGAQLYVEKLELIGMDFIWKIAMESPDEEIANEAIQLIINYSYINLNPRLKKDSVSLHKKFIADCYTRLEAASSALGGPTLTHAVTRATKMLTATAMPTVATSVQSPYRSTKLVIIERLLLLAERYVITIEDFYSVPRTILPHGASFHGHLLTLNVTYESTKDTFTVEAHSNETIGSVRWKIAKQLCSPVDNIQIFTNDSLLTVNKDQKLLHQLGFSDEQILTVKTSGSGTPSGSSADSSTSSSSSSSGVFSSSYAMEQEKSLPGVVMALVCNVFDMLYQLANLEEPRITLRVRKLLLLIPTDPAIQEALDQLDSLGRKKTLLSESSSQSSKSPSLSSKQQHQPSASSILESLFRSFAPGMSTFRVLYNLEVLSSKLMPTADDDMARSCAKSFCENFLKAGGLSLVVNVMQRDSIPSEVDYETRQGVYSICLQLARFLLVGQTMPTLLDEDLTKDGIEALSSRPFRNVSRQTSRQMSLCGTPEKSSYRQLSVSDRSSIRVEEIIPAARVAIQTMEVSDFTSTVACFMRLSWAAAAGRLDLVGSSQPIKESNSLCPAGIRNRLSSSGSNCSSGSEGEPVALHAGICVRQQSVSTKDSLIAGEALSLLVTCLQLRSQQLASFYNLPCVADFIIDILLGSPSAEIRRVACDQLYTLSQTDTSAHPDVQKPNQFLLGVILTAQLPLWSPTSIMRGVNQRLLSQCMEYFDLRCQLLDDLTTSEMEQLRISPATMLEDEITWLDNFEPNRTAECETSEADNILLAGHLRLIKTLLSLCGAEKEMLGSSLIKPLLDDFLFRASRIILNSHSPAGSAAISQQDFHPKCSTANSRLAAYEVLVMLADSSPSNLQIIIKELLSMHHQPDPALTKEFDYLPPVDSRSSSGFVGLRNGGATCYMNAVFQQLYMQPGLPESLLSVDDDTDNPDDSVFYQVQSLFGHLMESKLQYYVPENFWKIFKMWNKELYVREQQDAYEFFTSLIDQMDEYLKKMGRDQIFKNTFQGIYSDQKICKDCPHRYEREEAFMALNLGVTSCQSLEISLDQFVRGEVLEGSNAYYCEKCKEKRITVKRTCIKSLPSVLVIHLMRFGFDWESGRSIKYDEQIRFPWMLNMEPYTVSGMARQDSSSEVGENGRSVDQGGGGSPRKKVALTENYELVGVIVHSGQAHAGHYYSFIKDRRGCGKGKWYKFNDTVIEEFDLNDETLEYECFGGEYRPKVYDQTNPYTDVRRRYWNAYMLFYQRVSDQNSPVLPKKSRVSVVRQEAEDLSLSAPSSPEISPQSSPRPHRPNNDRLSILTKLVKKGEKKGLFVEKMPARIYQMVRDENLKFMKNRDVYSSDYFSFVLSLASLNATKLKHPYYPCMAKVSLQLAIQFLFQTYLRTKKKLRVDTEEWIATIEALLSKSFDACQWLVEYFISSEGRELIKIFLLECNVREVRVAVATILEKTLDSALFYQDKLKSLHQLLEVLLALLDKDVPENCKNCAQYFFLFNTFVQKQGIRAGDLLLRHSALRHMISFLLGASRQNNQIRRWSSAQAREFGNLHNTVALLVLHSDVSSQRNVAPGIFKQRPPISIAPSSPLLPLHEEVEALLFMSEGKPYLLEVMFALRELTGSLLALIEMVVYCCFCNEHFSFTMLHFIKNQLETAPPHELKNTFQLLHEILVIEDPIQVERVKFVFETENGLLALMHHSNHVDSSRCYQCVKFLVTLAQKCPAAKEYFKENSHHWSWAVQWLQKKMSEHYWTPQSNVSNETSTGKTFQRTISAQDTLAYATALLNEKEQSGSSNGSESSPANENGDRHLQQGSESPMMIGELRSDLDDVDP
How it was run: as §1

USP25 = molecular target: T3, USP25 (UniProt Q9UHP3)
T3 sequence (whole entry): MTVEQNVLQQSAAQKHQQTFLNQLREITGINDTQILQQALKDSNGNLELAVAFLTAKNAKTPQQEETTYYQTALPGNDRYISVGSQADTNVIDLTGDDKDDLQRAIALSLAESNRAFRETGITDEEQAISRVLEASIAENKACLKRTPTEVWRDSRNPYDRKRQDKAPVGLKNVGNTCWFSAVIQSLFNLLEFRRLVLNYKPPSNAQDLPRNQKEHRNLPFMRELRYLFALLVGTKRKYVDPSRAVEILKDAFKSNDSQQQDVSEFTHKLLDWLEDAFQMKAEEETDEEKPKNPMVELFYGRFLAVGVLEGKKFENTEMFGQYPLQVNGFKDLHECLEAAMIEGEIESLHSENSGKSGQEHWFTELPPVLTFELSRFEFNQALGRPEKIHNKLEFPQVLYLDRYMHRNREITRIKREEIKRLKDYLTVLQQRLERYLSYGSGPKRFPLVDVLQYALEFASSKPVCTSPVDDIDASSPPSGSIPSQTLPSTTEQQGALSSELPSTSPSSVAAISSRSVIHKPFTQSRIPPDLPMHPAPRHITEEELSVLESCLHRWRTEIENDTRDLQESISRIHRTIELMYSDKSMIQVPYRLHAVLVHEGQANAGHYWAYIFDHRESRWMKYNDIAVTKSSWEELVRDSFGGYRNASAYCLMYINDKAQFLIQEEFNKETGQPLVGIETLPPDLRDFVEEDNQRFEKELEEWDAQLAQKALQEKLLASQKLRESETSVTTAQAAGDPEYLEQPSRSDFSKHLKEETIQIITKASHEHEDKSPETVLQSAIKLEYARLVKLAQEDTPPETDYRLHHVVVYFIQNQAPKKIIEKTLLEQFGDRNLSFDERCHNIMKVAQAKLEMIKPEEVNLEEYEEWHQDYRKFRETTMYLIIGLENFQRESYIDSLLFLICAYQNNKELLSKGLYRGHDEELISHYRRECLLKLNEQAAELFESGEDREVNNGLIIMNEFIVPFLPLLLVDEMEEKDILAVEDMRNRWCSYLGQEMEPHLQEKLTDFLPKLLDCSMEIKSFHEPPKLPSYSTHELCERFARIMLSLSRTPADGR
How it was run: as §1

USP28 = molecular target: T4, USP28 (UniProt Q96RU2)
T4 sequence (whole entry): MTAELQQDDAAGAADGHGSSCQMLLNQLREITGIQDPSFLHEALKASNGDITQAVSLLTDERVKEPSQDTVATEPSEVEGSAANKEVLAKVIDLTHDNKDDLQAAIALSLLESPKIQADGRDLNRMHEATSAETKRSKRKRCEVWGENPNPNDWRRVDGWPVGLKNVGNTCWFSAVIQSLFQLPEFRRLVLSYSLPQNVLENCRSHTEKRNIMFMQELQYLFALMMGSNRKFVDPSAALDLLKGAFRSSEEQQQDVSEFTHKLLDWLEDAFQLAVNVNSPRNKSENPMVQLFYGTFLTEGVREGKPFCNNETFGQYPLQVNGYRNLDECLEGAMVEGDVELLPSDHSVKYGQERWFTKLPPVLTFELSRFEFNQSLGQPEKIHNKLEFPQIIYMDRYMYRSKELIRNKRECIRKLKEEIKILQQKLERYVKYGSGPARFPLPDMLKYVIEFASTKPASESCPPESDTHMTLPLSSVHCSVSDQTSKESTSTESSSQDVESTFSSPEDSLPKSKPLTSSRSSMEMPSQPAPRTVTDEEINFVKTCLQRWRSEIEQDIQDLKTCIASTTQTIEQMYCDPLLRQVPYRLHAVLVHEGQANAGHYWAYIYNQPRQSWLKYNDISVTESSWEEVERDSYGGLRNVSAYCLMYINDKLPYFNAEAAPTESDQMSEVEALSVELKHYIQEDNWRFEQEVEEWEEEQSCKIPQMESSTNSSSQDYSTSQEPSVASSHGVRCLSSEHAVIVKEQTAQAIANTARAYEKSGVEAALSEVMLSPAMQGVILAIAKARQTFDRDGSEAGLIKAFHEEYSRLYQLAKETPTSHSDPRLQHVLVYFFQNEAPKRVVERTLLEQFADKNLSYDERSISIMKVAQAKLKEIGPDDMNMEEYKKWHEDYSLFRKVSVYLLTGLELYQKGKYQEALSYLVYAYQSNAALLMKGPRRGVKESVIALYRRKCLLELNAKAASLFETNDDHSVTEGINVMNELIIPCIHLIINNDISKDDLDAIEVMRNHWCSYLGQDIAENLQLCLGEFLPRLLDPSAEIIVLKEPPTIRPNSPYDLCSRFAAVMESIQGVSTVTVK
How it was run: as §1

Measured: log2 ratio of Biotin-Ahx-Ub-VS probe labelling

Cc1cccc(N2CCC(NC(=O)CCl)C2=O)c1 (stereo not given)
inactive: USP19 -0.0964 | USP22 0.199 | USP24 -0.149 | USP25 -0.421 | USP28 -0.475
